Source: PubChem
HEK293 cAMP cs = raises cAMP in parental HEK293 cells, TSHR agonist counter-screen | Potency, µM (titrated, usually from 57.1 µM), usual class: activators | parental HEK293 CNG cAMP sensor, membrane potential fluorescence | 73,000 compounds, 2.5% hits; note: nearly all actives have a fitted effect of over 55% in size
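Parental HEK 293 cells stably expressing a modified CNG channel (no TSHR) report cAMP rise as membrane depolarization. Membrane potential dye with 100 uM RO 20-1724 was loaded for 60 min at room temperature, then compound added for 30 min; fluorescence read at 590 nm.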
PK Bst = modulators of Bacillus stearothermophilus pyruvate kinase; purified pyruvate kinase, luminescence ATP production; ribose 5-phosphate activator present at AC10; AID 361; 51,000 compounds, 1.2% hits; Potency, µM; in the data active = potency below about 11 µM; inconclusive = mostly about 12 µM to 25 µM;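 the screen sought inhibitors and activators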
Tau filament bind = binders of human tau filaments | P10636 | recombinant tau filaments, thioflavin S fluorescence, 15 h; filaments grown with octadecylsulfate alongside compound | Potency, µM (doses to about 57.1 µM) | 71,000 compounds, 2% hits | AID 596;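 note: actives lower thioflavin S fluorescence by blocking filaments or displacing dye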
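Read-out: ThS fluorescence, 450 nm excitation/510 nm emission; lower signal marks blocked filament formation or displaced dye. Tau at 1 uM with 30 uM ODS, 10 uM ThS, 5 mM DTT, 100 mM NaCl, 10 mM HEPES pH 7.4; 15 h, 37 C.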
TSHR ag = activates the human thyroid stimulating hormone receptor; P16473; HEK293-CNG-TSHR cells (CNG channel as cAMP sensor), membrane potential dye, cAMP; 73,000 compounds, 0.48% hits; Potency, µM (series often up to 57.1 µM), actives largely listed as activators; active = well fitted activation curve with a large enough effect in the main read-out, with a control signal flat, not every such curve was filed as active; inconclusive = small, poorly fitted or top-dose-only effect, or a change in a side signal; inactive = no such curve, though single readings can be large or run the other way; reference of the percent scale not stated here;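 note: the control signal comes from parental cells without the receptor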
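HEK 293 cells stably expressing TSHR and a modified CNG channel, with CNG-only parental cells as counterscreen, were preloaded 60 min at room temperature with membrane potential dye containing 100 uM RO 20-1724. Compound exposure was 30 min, and depolarization was read as fluorescence at 590 nm.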
Luciferase inh = inhibitors of firefly luciferase. purified firefly luciferase, luminescence, 8 min. 72,000 compounds, 2.2% hits. Potency, µM (doses to about 57.1 µM), hits mostly inhibitors. P08659; note: nearly all actives have a fitted effect of over 40% in size
Target sequence (P08659 whole entry, looked up): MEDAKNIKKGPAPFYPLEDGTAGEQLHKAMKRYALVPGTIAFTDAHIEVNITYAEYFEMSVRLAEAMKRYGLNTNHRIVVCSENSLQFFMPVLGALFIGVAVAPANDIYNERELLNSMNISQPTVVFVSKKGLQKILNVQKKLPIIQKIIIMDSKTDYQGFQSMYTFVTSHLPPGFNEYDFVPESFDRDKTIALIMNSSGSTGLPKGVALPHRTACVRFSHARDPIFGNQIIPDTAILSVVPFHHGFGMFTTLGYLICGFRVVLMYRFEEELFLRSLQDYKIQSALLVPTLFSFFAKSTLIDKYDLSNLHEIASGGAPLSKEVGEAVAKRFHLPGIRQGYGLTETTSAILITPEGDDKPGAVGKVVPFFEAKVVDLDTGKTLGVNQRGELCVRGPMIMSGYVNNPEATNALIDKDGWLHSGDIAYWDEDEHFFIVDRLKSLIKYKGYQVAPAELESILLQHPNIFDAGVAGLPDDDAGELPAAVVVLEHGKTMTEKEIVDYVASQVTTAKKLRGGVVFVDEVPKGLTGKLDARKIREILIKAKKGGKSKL
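Titration-based qHTS; buffer 50 mM imidazole pH 7.2, 50 mM KCl, 7 mM MgCl2, 10 uM ATP, 0.01% Tween 20, 0.05% BSA; luciferase/luciferin detector mix added after compound; 8 min, ambient; luminescence.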
ERK AVP inh = vasopressin-driven ERK pathway inhibition | AID 995 | Potency, µM (top dose mostly 57.5 µM), most hits filed as inhibitors | HEK293-V1b, vasopressin-stimulated pERK AlphaScreen | 72,000 compounds, 0.99% hits; note: nearly all actives have a fitted effect of over 55% in size
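HEK293 cells stably expressing V1b receptor, preincubated 30 min at 37 °C with compound, then stimulated 5 min with 25 nM vasopressin. Phospho-ERK by AlphaScreen SureFire after 5 h RT; normalized to DMSO and vasopressin; AC50 by Hill fit.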
Large screens that a line does not name were inactive. Sampled rows, rich in hits. Any-hit rate of the full collection: about 7.2%. Unless noted, calls come from the whole dose curve; as a rule, active = well fitted curve in the direction sought with a large enough effect; inconclusive = small, poorly fitted or top-dose-only effect, or another doubt; inactive = no such curve, though single readings can be large; an effect the other way counts as inactive or inconclusive.

CCOC(=O)c1nn(-c2ccc(OC)cc2)c(=O)c2c(NC(=O)c3ccco3)scc12	none
FC(F)(F)c1ccccc1-c1nc(N2CCOCC2)c2ccccc2n1	HEK293 cAMP cs 1µM, TSHR ag inconclusive (no result: PK Bst)
COc1cccc(-c2ccc3ncnc(N4CCN(C)CC4)c3c2)c1	ERK AVP inh inconclusive (no result: PK Bst)
c1ccc(Nc2cc(Nc3ccccc3)[nH]n2)cc1	Tau filament bind 20µM, TSHR ag inconclusive
O=C(c1ccncc1)N1CCC2(CC1)CN(c1cccc(-c3ccccc3)c1)C2	HEK293 cAMP cs inconclusive, TSHR ag inconclusive (no result: PK Bst)
CCC(c1nnnn1Cc1ccc(F)cc1)N1CCN(C2CCCCC2)CC1 (stereo not given)	HEK293 cAMP cs 0.63µM, TSHR ag inconclusive
O=C(O)CSc1ccc2ccccc2n1	none
O=C1c2ccccc2C(=O)N1Cc1nc2ccccc2o1	none (no result: PK Bst)
Cc1cccc(OCc2nnc(SCC(=O)c3ccccc3)o2)c1	HEK293 cAMP cs 4µM, TSHR ag inconclusive
CCOC(=O)c1c(C)oc2c1c(C(c1ccncc1)N1CCOCC1)c(O)c1ccccc12 (stereo not given)	Tau filament bind 13µM (no result: PK Bst)
CC(C)=CCC/C(C)=C/COc1c2occc2cc2ccc(=O)oc12	none (no result: HEK293 cAMP cs, PK Bst, Tau filament bind, TSHR ag, Luciferase inh)
CCCn1c(=O)c2ccccc2n2c(SCc3c(C(=O)OCC)oc4ccccc34)nnc12	HEK293 cAMP cs 16µM, TSHR ag inconclusive
CCOC(=O)N1CCC(NC(=O)c2cc3c(C)nc4ccccc4c3o2)CC1	ERK AVP inh 25µM (no result: PK Bst)
O=C(Nc1ccc(-c2nc3ccccc3[nH]2)cc1)C1CCCO1 (stereo not given)	PK Bst 3.18, Luciferase inh 2.51µM, ERK AVP inh inconclusive
CO[C@@H]1COC(=O)CC=C[C@@H](C)[C@@H]2C=C[C@H](O)[C@@H](COC(=O)C/C=C\[C@H]1C)O2	none (no result: PK Bst, Tau filament bind)
COc1ccc(C(=O)Nc2cccc(C)c2)cc1S(=O)(=O)N1CCOCC1	HEK293 cAMP cs inconclusive, TSHR ag inconclusive
C=CCn1c(SC(C)C(=O)NCc2ccc3c(c2)OCO3)nnc1C1CCCCC1 (stereo not given)	HEK293 cAMP cs 2.5µM, TSHR ag inconclusive
COC(=O)c1ccc(Oc2nc3c(c(=O)n(C)c(=O)n3C)n2CCC(C)C)cc1	HEK293 cAMP cs 16µM, TSHR ag inconclusive
N=c1ccn2c(n1)O[C@@H]1[C@H](O)[C@H](CO)O[C@@H]12	none (no result: HEK293 cAMP cs, PK Bst, Tau filament bind, TSHR ag, Luciferase inh)
COc1ccc(N2CCN(Cc3nc4c(c(=O)n(C)c(=O)n4C)n3CCc3ccccc3)CC2)cc1	HEK293 cAMP cs inconclusive, Tau filament bind 12.6µM, TSHR ag inconclusive (no result: PK Bst, ERK AVP inh)
Cc1ccc2nc3c(cc(C(=O)NCc4ccccc4)c(=N)n3CCCn3ccnc3)c(=O)n2c1	Tau filament bind 0.5µM
CC(C)CCCC(C)C1CCC2C3CC(=O)[C@H]4CC(O)CC[C@]4(C)C3CC[C@@]12C (stereo not given in full)	none (no result: HEK293 cAMP cs, PK Bst, Tau filament bind, TSHR ag, Luciferase inh)
Cc1ccc(-n2ncc3c(=O)n(CC(=O)OCc4ccccc4)cnc32)cc1	HEK293 cAMP cs 25µM, TSHR ag inconclusive
O=C1CSC(=S)N1/N=C\c1ccc(Cl)c([N+](=O)[O-])c1	Tau filament bind 4µM (no result: PK Bst)
O=C1c2ccccc2[C@@H]([C@@H]2c3ccccc3C(=O)c3cc(Br)ccc32)c2ccc(Br)cc21	ERK AVP inh inconclusive (no result: PK Bst)
O=c1c2ccccc2ncn1Cc1nc2ccccc2s1	none
COc1ccc(OC)c2[nH]c(=O)c(CCNS(=O)(=O)c3ccc(Cl)cc3)cc12	PK Bst 4.3 (no result: TSHR ag)
O=C(c1cc2nc(-c3ccco3)cc(C(F)(F)F)n2n1)N1CCCCCC1	Tau filament bind 13µM (no result: PK Bst)
CC(C)(O)c1cc(=O)sc2nc3ccccc3n12	Luciferase inh 25.1µM
O=C(c1noc2c1CCc1ccccc1-2)N1CCCc2ccccc21	HEK293 cAMP cs 25µM, TSHR ag inconclusive
CCN(CC)CCCn1c(-c2ccccc2)nc2c(N3CCOCC3)nc(C)nc21	none (no result: PK Bst, Luciferase inh)
CC(=O)NCCNc1ncncc1-c1ccccc1C	HEK293 cAMP cs inconclusive, TSHR ag inconclusive (no result: PK Bst)
COC(=O)c1ccc(-n2nnnc2SCC(=O)Nc2cc(OC)ccc2OC)cc1	HEK293 cAMP cs inconclusive, TSHR ag inconclusive
CNCC[C@H](Oc1ccccc1OC)c1ccccc1	Tau filament bind inconclusive, TSHR ag inconclusive (no result: PK Bst)
COc1ccccc1CCn1c(=O)c(-c2ccc(F)c(F)c2)nc2cncnc21	HEK293 cAMP cs inconclusive, TSHR ag inconclusive, ERK AVP inh inconclusive (no result: PK Bst)
c1ccc2c(c1)nnn1c3ccccc3nc21	Tau filament bind 7.9µM, Luciferase inh 13µM (no result: PK Bst)
